# The supplement of paper PMC6555819
# How the values were obtained:
# Experiment in all cases: PBM binding z-score (relative to random genomic background probes); higher = stronger binding; sequences stand for … in GC…GCGATTGACAGCGTAGAATGAAGG
# [1] = system: PPARg:RXRa DBDmut IVT, anti-RXR (DBD mutation: RXRa K156A/R161A, NR concentration 270 nM, RXRa partner concentration 90 nM)
# Method in brief: (§1)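 Each nuclear receptor dimer, without ligand, was incubated for 1 h on custom Agilent 4×180K protein-binding microarrays. Binding was detected with antibodies against each partner (one per run), and scanned fluorescence was regression-normalized. The binding z-scores are referenced to random human genomic background probes.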
# [2] = system: PPARg:RXRa IVT, anti-PPARg (NR concentration 270 nM, RXRa partner concentration 90 nM)
# Method in brief: as §1
# [3] = system: PPARg DBDmut:RXRa IVT, anti-PPARg (DBD mutation: PPARg1 K132A/R137A, NR concentration 270 nM, RXRa partner concentration 90 nM)
# Method in brief: as §1
# [4] = system: PPARg DBDmut IVT, anti-PPARg (DBD mutation: PPARg1 K132A/R137A, NR concentration 270 nM)
# Method in brief: as §1
# [5] = system: PPARg homodimer (NR concentration 180 nM)
# Method in brief: as §1
# [6] = system: PXR:RXRa (NR concentration 270 nM, RXRa partner concentration 90 nM)
# Method in brief: as §1
# [7] = system: PXR homodimer (NR concentration 270 nM)
# Method in brief: as §1
# [8] = system: RARa:RXR (NR concentration 270 nM, RXRa partner concentration 90 nM)
# Method in brief: as §1
# [9] = system: RARa homodimer (NR concentration 270 nM)
# Method in brief: as §1
# [10] = system: RARb:RXRa (NR concentration 270 nM, RXRa partner concentration 90 nM)
# Method in brief: as §1
Sequence,PBM binding z-score [1],PBM binding z-score [2],PBM binding z-score [3],PBM binding z-score [4],PBM binding z-score [5],PBM binding z-score [6],PBM binding z-score [7],PBM binding z-score [8],PBM binding z-score [9],PBM binding z-score [10]
TCGAGTCGGTTACCAATGGGGCATTCAGCTTTCT,0.844,-0.0532,-0.399,-0.375,-0.537,-0.204,-0.793,-0.238,-0.811,0.0866
CCTGCTGGGTCAATGGTCAGCTAAAGCAGCTCGC,2.51,3.15,-1.4,-0.684,0.557,0.874,-0.552,1.78,-0.395,3.29
CAAATTAGGTCAAGAGGTCAAAGTCCGCTTCCCG,8.5,8.22,3.42,1.71,8.6,6.49,3.51,8.33,5.28,5.74
CCTAGCAGGCCAATCTGGGACACTCAAGGCTTGA,3.13,2.73,-0.765,-0.94,-0.694,-0.828,-0.916,-0.753,-0.862,0.0896
AGATGTAGGTTAAGGGTCATTCAGGTTGGTTCGC,7.33,7.46,1.97,1.04,3.44,5.52,3.11,6.2,2.4,3.66
AGAATGAGGTTATTAAGAGCAGGGAATTGCGGTC,2.93,2.39,0.24,-0.178,0.998,1.08,0.932,1.42,0.134,1.47
CCTTACGGGTCACTAACAGGTTATAGCATTTGGA,2.88,3.68,1.26,0.395,2.62,3.28,0.184,4.08,1.72,3.92
TCTAGCAGGCCAGCGGGTCACTCAAGAGGTACGG,0.972,1.03,-0.284,-0.723,0.406,1.12,-0.865,1.81,-0.465,1.81
GCGTATAGGTAATACAAGGTGAAAGTCCGATTGT,1.36,1.33,0.339,-0.802,0.129,0.699,-0.0902,1.12,0.521,0.576
ATCTCCAGGTAAAAGTTCAGTGAATCCCGAGGAT,0.0885,2.31,1.68,1.01,1.84,2.4,1.88,2.14,1.07,2.6
GGAACGAGGGCATGCGAGTTGATAGCATGGCGAT,2.78,1.98,-0.352,-0.663,-0.621,3.59,0.407,0.73,-0.824,1.91
CGTCCAAGGTCAAGGTTAGTGAAAGAGACTCGAA,3.18,3.79,0.923,0.146,2.5,3.81,0.691,4.34,0.992,5.07
GCTGCTAGGTCAGGTTTGTCAGCTAACGGGTACG,3.26,1.92,-0.625,-0.587,0.518,0.229,-0.27,0.51,-0.0516,2.95
CCTAGCATGCCAATCTGGGTCACTCAAGGCTTGA,3.67,4.84,0.133,-0.458,0.737,0.913,-0.249,1.65,-0.219,1.16
CACCCTAGGTCAGGGCCAGTATAGGAGGAACGTT,0.709,1.64,-0.28,-0.553,1.71,0.664,0.00908,1.49,-0.0281,3.38
TTACCAAGGTGAAACGTCGTTGATGCACGCCTTG,3.12,2.95,0.206,0.358,0.178,-0.0159,-0.972,0.592,-0.282,1.62
AAAATGAGGTTATACGTAGATCAGGGAAGAAAGT,4.62,3.11,2.19,1.29,0.818,1.37,0.994,1.99,0.921,1.56
CCTACTGGGGCAAGGTTACCATAACGCACAGCCA,4.78,5.52,2.27,0.765,2.66,0.3,-0.0906,0.631,0.512,1.7
CGAACTAGGTCATTTACAGGACAGTGAATAGTAA,8.11,8.23,5.73,3.57,2.35,1.74,0.63,2.39,0.283,3.39
GGAAAGAGGGCAAAGTTGATAGCATCTGTCGACG,3.73,3.74,1.03,-0.31,1.67,1.77,0.468,2.25,0.527,2.77
AGAATGAGGTTATTAAGATCGGGGAATTGCGGTC,2.65,2.39,0.666,-0.0579,0.639,1.23,0.366,1.26,0.527,1.37
TCGTGTAGATCAATAGAGGTTAAGAAAGTGCGCT,1.64,0.537,-0.0229,-0.0334,0.586,2.99,0.386,1.79,0.575,0.822
ATCTCTACGTAACCAAGTTCAGTGAATGCCGAAC,-0.22,0.0113,0.854,0.806,0.739,1.29,1.4,0.427,0.401,0.836
